Results filed as inconclusive are left out. Calls of active or inactive are those of the source. Calls come from the whole dose curve; as a rule, active = well fitted curve in the direction sought with a large enough effect; inconclusive = small, poorly fitted or top-dose-only effect, or another doubt; inactive = no such curve, though single readings can be large; an effect the other way counts as inactive or inconclusive.
Experiments:
MCC-13 = assay: qHTS assay to identify novel small-molecules to repurpose for Merkel cell carcinoma treatment (AID 1296009); settings: MCC and control cell lines, CellTiter-Glo viability, 72 h; series mostly up to 46 µM; note: nearly all actives have a fitted effect of over 60% in size
Outline: (§1)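 CellTiter-Glo luminescence after 72 hr compound exposure at 37 degree celsius gave cell viability. Libraries NPC and MIPE were run as 8- and 11-point dose responses; RLUs normalized to DMSO (negative) and no-cell (cytotoxicity) controls.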

MCC-26 = assay: as above; settings: MCC and control cell lines, CellTiter-Glo viability, 72 h; series mostly up to 46 µM
Outline: as §1

MKL-1 = assay: as above; settings: MCC and control cell lines, CellTiter-Glo viability, 72 h; series mostly up to 46 µM
Outline: as §1

MKL-2 = assay: as above; settings: MCC and control cell lines, CellTiter-Glo viability, 72 h; series mostly up to 46 µM
Outline: as §1

UISO = assay: as above; settings: MCC and control cell lines, CellTiter-Glo viability, 72 h; series mostly up to 46 µM
Outline: as §1

WaGa = assay: as above; settings: MCC and control cell lines, CellTiter-Glo viability, 72 h; series mostly up to 46 µM
Outline: as §1

C33A = assay: Primary qHTS to identify gynecologic anti-cancer compounds using libraries of approved drugs and bioactive compounds (AID 1345084); settings: Gynecologic cancer cell panel viability, ATPlite luminescence, 48 h; series mostly up to 57.5 µM; note: nearly all actives have a fitted effect of over 55% in size
Outline: (§2)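 Five-concentration response, 48 h; readout is ATP-driven luciferase luminescence.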

CAOV3 = assay: as above; settings: Gynecologic cancer cell panel viability, ATPlite luminescence, 48 h; series mostly up to 57.5 µM
Outline: as §2

CASKI = assay: as above; settings: Gynecologic cancer cell panel viability, ATPlite luminescence, 48 h; series mostly up to 57.5 µM
Outline: as §2

Es-2 = assay: as above; settings: Gynecologic cancer cell panel viability, ATPlite luminescence, 48 h; series mostly up to 57.5 µM
Outline: as §2

HeLa = assay: as above; settings: Gynecologic cancer cell panel viability, ATPlite luminescence, 48 h; series mostly up to 57.5 µM
Outline: as §2

Hek293T = assay: as above; settings: Gynecologic cancer cell panel viability, ATPlite luminescence, 48 h, control line for the selectivity index; series mostly up to 57.5 µM
Outline: as §2

JEG-3 = assay: as above; settings: Gynecologic cancer cell panel viability, ATPlite luminescence, 48 h; series mostly up to 57.5 µM
Outline: as §2

OV90 = assay: as above; settings: Gynecologic cancer cell panel viability, ATPlite luminescence, 48 h; series mostly up to 57.5 µM
Outline: as §2

PA-1 = assay: as above; settings: Gynecologic cancer cell panel viability, ATPlite luminescence, 48 h; series mostly up to 57.5 µM
Outline: as §2

SKOV3 = assay: as above; settings: Gynecologic cancer cell panel viability, ATPlite luminescence, 48 h; series mostly up to 57.5 µM
Outline: as §2

Tov-21-G = assay: as above; settings: Gynecologic cancer cell panel viability, ATPlite luminescence, 48 h; series mostly up to 57.5 µM
Outline: as §2

Tov112D = assay: as above; settings: Gynecologic cancer cell panel viability, ATPlite luminescence, 48 h; series mostly up to 57.5 µM
Outline: as §2

Measured: Potency

CC(C)NCCCC1(C(N)=O)c2ccccc2-c2ccccc21
inactive: MCC-13 | MCC-26 | MKL-1 | MKL-2 | UISO | WaGa | C33A | CAOV3 | CASKI | Es-2 | HeLa | Hek293T | JEG-3 | OV90 | PA-1 | SKOV3 | Tov-21-G | Tov112D

CCCCCCCC(=O)[O-].CCCCCCCC(=O)[O-].[Zn+2]
inactive: MCC-13 | MCC-26 | MKL-1 | MKL-2 | UISO | WaGa | C33A | CAOV3 | CASKI | Es-2 | HeLa | Hek293T | JEG-3 | OV90 | PA-1 | SKOV3 | Tov-21-G | Tov112D

CC1c2ccccc2CN1NC(=O)c1ccc(Cl)c(S(N)(=O)=O)c1 (stereo not given)
inactive: MCC-13 | MCC-26 | MKL-1 | MKL-2 | UISO | WaGa | C33A | CAOV3 | CASKI | Es-2 | HeLa | Hek293T | JEG-3 | OV90 | PA-1 | SKOV3 | Tov-21-G | Tov112D

CC(C)(C)C(O)/C=C/c1ccc2c(c1)OCO2 (stereo not given)
inactive: MCC-13 | MCC-26 | MKL-1 | MKL-2 | UISO | WaGa | C33A | CAOV3 | CASKI | Es-2 | HeLa | Hek293T | JEG-3 | OV90 | PA-1 | SKOV3 | Tov-21-G | Tov112D

CC(Oc1c(Cl)cccc1Cl)C1=NCCN1 (stereo not given)
inactive: MCC-13 | MCC-26 | MKL-1 | MKL-2 | UISO | WaGa | C33A | CAOV3 | CASKI | Es-2 | HeLa | Hek293T | JEG-3 | OV90 | PA-1 | SKOV3 | Tov-21-G | Tov112D

CCOC(=O)NNc1nncc2ccccc12
inactive: MCC-13 | MCC-26 | MKL-1 | MKL-2 | UISO | WaGa | C33A | CAOV3 | CASKI | Es-2 | HeLa | Hek293T | JEG-3 | OV90 | PA-1 | SKOV3 | Tov-21-G | Tov112D

CCCCC(=O)OCC(=O)[C@H]1[C@H](C)C[C@H]2[C@@H]3C[C@H](F)C4=CC(=O)C=C[C@]4(C)[C@@]3(F)[C@@H](O)C[C@@]21C
inactive: MCC-13 | MCC-26 | MKL-1 | MKL-2 | UISO | WaGa | C33A | CAOV3 | CASKI | Es-2 | HeLa | Hek293T | JEG-3 | OV90 | PA-1 | SKOV3 | Tov-21-G | Tov112D

O=C(NN1CCCC1)NS(=O)(=O)c1ccc(Cl)cc1
inactive: MCC-13 | MCC-26 | MKL-1 | MKL-2 | UISO | WaGa | C33A | CAOV3 | CASKI | Es-2 | HeLa | Hek293T | JEG-3 | OV90 | PA-1 | SKOV3 | Tov-21-G | Tov112D

CCC(C(=O)OCCN1CCOC(c2ccccc2)C1C)c1ccccc1 (stereo not given)
inactive: MCC-13 | MCC-26 | MKL-1 | MKL-2 | UISO | WaGa | C33A | CAOV3 | CASKI | Es-2 | HeLa | Hek293T | JEG-3 | OV90 | PA-1 | SKOV3 | Tov-21-G | Tov112D

CN=C(N)NC(=O)Nc1c(C)cccc1C
inactive: MCC-13 | MCC-26 | MKL-1 | MKL-2 | UISO | WaGa | C33A | CAOV3 | CASKI | Es-2 | HeLa | Hek293T | JEG-3 | OV90 | PA-1 | SKOV3 | Tov-21-G | Tov112D

CN(C)C(=O)CNC(=O)Cc1ccccc1
inactive: MCC-13 | MCC-26 | MKL-1 | MKL-2 | UISO | WaGa | C33A | CAOV3 | CASKI | Es-2 | HeLa | Hek293T | JEG-3 | OV90 | PA-1 | SKOV3 | Tov-21-G | Tov112D

CCC(=O)O[C@]1(C(=O)COC)[C@@H](C)C[C@H]2[C@@H]3CCC4=CC(=O)C=C[C@]4(C)C3(F)[C@@H](O)C[C@@]21C (stereo not given in full)
inactive: MCC-13 | MCC-26 | MKL-1 | MKL-2 | UISO | WaGa | C33A | CAOV3 | CASKI | Es-2 | HeLa | Hek293T | JEG-3 | OV90 | PA-1 | SKOV3 | Tov-21-G | Tov112D

O=C(O)Cc1ccccc1Oc1ccc(Cl)cc1Cl
inactive: MCC-13 | MCC-26 | MKL-1 | MKL-2 | UISO | WaGa | C33A | CAOV3 | CASKI | Es-2 | HeLa | Hek293T | JEG-3 | OV90 | PA-1 | SKOV3 | Tov-21-G | Tov112D

Oc1ccccc1
inactive: MCC-13 | MCC-26 | MKL-1 | MKL-2 | UISO | WaGa | C33A | CAOV3 | CASKI | Es-2 | HeLa | Hek293T | JEG-3 | OV90 | PA-1 | SKOV3 | Tov-21-G | Tov112D

C[C@@H]1C[C@H]2[C@@H]3CCC4=CC(=O)C=C[C@]4(C)[C@@]3(F)[C@@H](O)C[C@]2(C)[C@@]1(O)C(=O)COC(=O)c1ccncc1
inactive: MCC-13 | MCC-26 | MKL-1 | MKL-2 | UISO | WaGa | C33A | CAOV3 | CASKI | Es-2 | HeLa | Hek293T | JEG-3 | OV90 | PA-1 | SKOV3 | Tov-21-G | Tov112D
